# Experimental data as given in PubChem BioAssay (NCI).
# Compounds without any hit were thinned out: in the full panel of roughly 83,000, 20% have a hit.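 The test compound was applied at a single concentration to cells in 96-well plates for 48 hours, and percent growth was recorded.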 Calls of active or inactive are those of the source. The calls were made as follows: active = growth percent below 10; inactive = the rest.
# Tested on: MDA-MB-468 breast
# Test: NCI-60 one-dose screen, 48 h (100 = growth as untreated, 0 = no growth, -100 = all killed)
# Conditions: 10 µM unless noted
row,SMILES,growth
1,NCCCNc1nc2ccc(Cl)cc2c2c(=O)c3cc(F)ccc3sc12,43.3% (inactive)
2,C=C1C(=O)O[C@H]2[C@H]1CC/C(COC(=O)NCc1ccc(Cn3c(=O)sn(-c4ccc(Cl)cc4)c3=O)cc1)=C\CC[C@@]1(C)O[C@@H]21,22.6% (inactive)
3,COc1cc(C(=O)c2cc(C(C)=O)c3cccc(C)n23)cc(OC)c1OC,15.4% (inactive)
4,COc1cccc(-c2[nH]c(=S)ncc2C(=O)c2ccccc2)c1,59.4% (inactive)
5,NC(=O)NC(=O)c1ccc(Cl)cc1,117% (inactive)
6,COc1cc(-c2csc(NC(=O)Nc3ccc(C(F)(F)F)cc3)n2)cc(OC)c1OC,-8.63% (active)
7,O=C(Nc1ccccc1O)c1ccccc1Nc1ccnc(C(F)(F)F)c1,116% (inactive)
8,CCCCC1CCCCN1C(=O)OCC (stereo not given),114% (inactive)
9,O=c1[nH]cnc2c1C(c1ccc(Br)cc1)c1sc3c(F)cccc3c1O2 (stereo not given),105% (inactive)
10,Cc1cc(-c2ccccc2)nc2ccccc12,100% (inactive)
11,Cc1c(Cl)cccc1NC(=O)CN1CCOCC1,107% (inactive)
12,Cc1ccccc1SSc1ccccc1C,68.4% (inactive)
13,COCCNC(=O)c1ccc(-c2nc3ccc4[nH]ncc4c3c3c2CCCC3)cc1,4.81% (active)
14,OB(O)c1cccc(-c2nc3ccc4[nH]ncc4c3c3c2CCCC3)c1F,55.3% (inactive)
15,Nc1cc(F)ccc1NC(=O)c1ccc(NC(=O)C/C=C/c2cccnc2)cn1,-27.4% (active)
16,CS(=O)(=O)Nc1cc(-c2ccc3ncc(C#N)c(Nc4cccc(Cl)c4F)c3c2)cnc1Cl,-45.3% (active)
17,COc1cc(NCC(O)CN(CC(C)C)CC(C)C)c2nc(C)ccc2c1 (stereo not given),-6.94% (active)
18,COc1ccc(Nc2cnc3cc(NS(=O)(=O)c4ccc(C)cc4)ccc3n2)cc1,46.1% (inactive)
19,Cc1ccc(Nc2nc(N)nc(CSCC(=O)NN)n2)cc1,95.7% (inactive)
20,CC(=O)Nc1nc(C)c(C(=O)N/N=C/N2CCCCC2)s1,101% (inactive)

row,SMILES,growth
1,CCOC(=O)Nc1nccs1,120% (inactive)
2,Clc1cccc(Cl)c1C1CSc2ccccc2N=C1c1ccccc1 (stereo not given),80.3% (inactive)
3,O=C1NC(=O)C(=Cc2cc(-c3ccc(Cl)cc3)n(-c3ccccc3)n2)C(=O)N1,87.3% (inactive)
4,C[C@]12CCC(=O)C[C@H]1CC[C@@H]1[C@@H]2CC[C@@]2(C)[C@H]1CC[C@]2(O)C(=O)CO,99.8% (inactive)
5,Clc1ccc2c(c1)N(c1ncnc3ccc(-c4cnc5[nH]ncc5c4)cc13)CC2,3.65% (active)
6,C/C(Cc1ccc(Cl)cc1)=C(/c1ccc(Cl)cc1)c1ccc(OCCN2CCCC2)cc1,66.1% (inactive)
7,COc1ccc(Cc2cnc(NC(=O)c3sc4ccccc4c3Cl)s2)cc1,23.5% (inactive)
8,CNCCCNc1nc2ccccc2c2c(=O)c3cc(Cl)ccc3sc12,18.4% (inactive)
9,Cc1ccc(-n2c(-c3ccccc3)c(-c3ccccc3)c3c(SCC(=O)n4[nH]c(N)cc4=O)ncnc32)cc1,91.8% (inactive)
10,COc1cc(/C=C/C(=O)c2ccc(NC(=O)CSc3nnc(-c4ccc(-c5nc6ccc(Cl)cc6[nH]5)cc4)o3)cc2)cc(OC)c1OC,103% (inactive)
11,COc1cc(-c2nn(C(C)(C)C)cc2-c2ccnc(NCCCNS(=O)(=O)c3ccc(F)cc3)n2)ccc1Cl,72.9% (inactive)
12,COc1cc(/C=C/C(=O)c2ccccc2)ccc1Oc1nc(NCCO)nc(N2CCOCC2)n1,103% (inactive)
13,O=C(N/N=c1/ccoc2cccnc12)N1CCN(c2ncccn2)CC1,2.98% (active)
14,CN1C/C=C\CCOc2cccc(c2)-c2ccnc(n2)Nc2cccc(c2)C1,-58.2% (active)
15,COc1cc(C(=O)Nc2ccc(N(C)C)cc2)cc(OC)c1OC,80% (inactive)
16,Cc1ccc(NC(=O)Cn2cc(CN3CCN(c4ccnc5cc(Cl)ccc45)CC3)nn2)cc1,88.1% (inactive)
17,N#Cc1cccc(/C(N)=N/C(N)=N/c2nc3ccccc3s2)c1,18.7% (inactive)
18,O=C(CCl)Nc1ccc(NC(=O)c2cc(Cl)ccc2O)c(Cl)c1,79.7% (inactive)
19,COc1ccc(-n2c(SCc3n[nH]c(=S)o3)nc3ccc(Cl)cc3c2=O)cc1,82.6% (inactive)
20,O=C1N/C(=N\c2nnc(-c3ccc(O)cc3)s2)S/C1=C\c1ccccc1O,99.4% (inactive)
